Tau fil binding = tau filament binding. Potency, µM (top dose mostly 57.1 µM), for inactives: at the top dose activity change, negative = inhibition. P10636. hit rate 2% among 71,000. recombinant tau filaments, thioflavin S fluorescence, 15 h; filaments grown with octadecylsulfate alongside compound;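 also: potency is read from the fitted curve at half-maximal effect; % is scaled to controls: 0 for no effect and ±100 for the full control effect; actives lower thioflavin S fluorescence by blocking filaments or displacing dye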
Target sequence (P10636 whole entry, looked up): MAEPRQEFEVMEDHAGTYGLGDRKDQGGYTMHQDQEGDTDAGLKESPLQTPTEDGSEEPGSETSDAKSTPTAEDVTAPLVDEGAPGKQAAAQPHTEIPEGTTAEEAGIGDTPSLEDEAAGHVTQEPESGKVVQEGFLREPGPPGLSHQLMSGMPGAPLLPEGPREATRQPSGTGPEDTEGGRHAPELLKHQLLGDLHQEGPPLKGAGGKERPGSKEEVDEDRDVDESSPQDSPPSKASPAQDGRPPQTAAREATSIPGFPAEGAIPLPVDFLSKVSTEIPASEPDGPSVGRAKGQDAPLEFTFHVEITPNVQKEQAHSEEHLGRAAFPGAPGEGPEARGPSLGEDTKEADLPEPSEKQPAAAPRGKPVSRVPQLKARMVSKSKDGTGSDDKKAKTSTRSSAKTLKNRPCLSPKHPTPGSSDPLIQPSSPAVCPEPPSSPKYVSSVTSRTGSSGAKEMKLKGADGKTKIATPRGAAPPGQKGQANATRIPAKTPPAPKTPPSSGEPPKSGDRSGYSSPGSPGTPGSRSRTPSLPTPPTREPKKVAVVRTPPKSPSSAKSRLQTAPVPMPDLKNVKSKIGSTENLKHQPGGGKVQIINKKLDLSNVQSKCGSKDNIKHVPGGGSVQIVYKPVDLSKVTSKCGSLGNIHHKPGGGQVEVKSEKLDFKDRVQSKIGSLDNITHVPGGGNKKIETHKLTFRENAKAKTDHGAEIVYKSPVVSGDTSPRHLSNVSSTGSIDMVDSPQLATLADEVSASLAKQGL
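Recombinant tau protein (human, 1 uM final) plus 30 uM ODS in HEPES pH 7.4 with NaCl, DTT and thioflavine S. Compound present from the start; fluorescence at 510 nm after 15 h, 37 C.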
TsaE inh = inhibitors of E. coli YjeE (TsaE); hit rate 0.05% among 71,000; Potency, µM; purified YjeE enzyme, qHTS inhibition assay; P0AF67
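Purified YjeE (10 uM) with BODIPY Texas Red-labeled ADP probe (2 uM); compounds pin-transferred, 15 min at room temperature. Binding inhibition read as decreased fluorescence polarization; ADP titration as control.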
ALOX15 inhib = inhibitors of human 15-lipoxygenase (ALOX15). hit rate 1.4% among 74,000. purified 15hLO-1, xylenol orange hydroperoxide absorbance. P16050. Potency, µM (titrated, usually from 57.1 µM), for the others: at the top dose activity change, negative = inhibition, most hits filed as inhibitors. AID 887; also: potency is read from the fitted curve at half-maximal effect; % is scaled to controls: 0 for no effect and ±100 for the full control effect; nearly all actives have a fitted effect of over 55% in size
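Hydroperoxide formed from arachidonic acid (50 uM) by purified human 15hLO-1 (40 nM) oxidizes ferrous iron, and the ferric-xylenol orange complex is read at 573 versus 405 nm. Compounds were preincubated 15 min; reaction ran 6 min at room temperature.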
BRCT PPI green = blocks human BRCA1 BRCT binding to phosphopeptide, green readout | BRCA1 BRCT-phosphopeptide binding, green fluorescence polarization | P38398 | Potency, µM (top dose mostly 76.9 µM), without a hit: top-dose activity change, negative = inhibition, most hits filed as inhibitors | hit rate 0.05% among 75,000;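 also: potency is read from the fitted curve at half-maximal effect; plate controls were peptide without protein for full effect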
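Compounds were incubated for 12 min at room temperature with a complex of 100 nM fluorescein-tagged pBACH1 decapeptide and 250 nM His-tagged BRCT protein. Buffer was phosphate pH 7.3 with EDTA, DTT and Tween 20. Disruption of binding lowers the polarization signal.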
BRCT inh red = inhibitors of human BRCA1 BRCT-phosphoprotein interaction (red fluorophore); P38398; Potency, µM (top dose mostly 76.9 µM), for inactives: top-dose activity change, negative = inhibition, hits mostly inhibitors; AID 892; hit rate 0.03% among 75,000; BRCT-phosphopeptide binding, red fluorescence polarization; also: % is scaled to controls: 0 for no effect and ±100 for the full control effect
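Rhodamine-labelled pBACH1 10-mer (100 nM) bound to BRCT domain (100 nM) at pH 7.3; compounds incubated 12 min room temperature, polarization read. Free peptide defines full inhibition; unlabelled decapeptide titrated as control.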
DNA Pol III inh = inhibitors of bacterial DNA polymerase III holoenzyme; Potency, µM (highest dose often 57.1 µM), for inactives: top-dose activity change, negative = inhibition; reconstituted DNA polymerase III holoenzyme replication, biochemical; AID 603; hit rate 0.25% among 71,000; also: potency is read from the fitted curve at half-maximal effect; % is scaled to controls: 0 for no effect and ±100 for the full control effect
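Reconstituted *E. coli* holoenzyme (0.35 nM Pol III, 1 nM beta, 154 nM SSB, 2 nM primase) was preincubated with compound for 15 min at RT. Synthesis on 1.4 nM ssM13Gori ran 35 min, then was stopped with PicoGreen/EDTA and read as dsDNA fluorescence.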
Numbers without * were called inactive; i = inactive; u = inconclusive; x = no result given; [ ] = dose if it differs, or a comment. Compounds with a hit are over-represented: about 3.1% of the library has one in this group of screens. Calls follow the shape of the dose curve; as a rule, active = well fitted curve in the direction sought with a large enough effect; inconclusive = small, poorly fitted or top-dose-only effect, or another doubt; inactive = no such curve, though single readings can be large; an effect the other way counts as inactive or inconclusive.

SMILES | Tau fil binding | TsaE inh | ALOX15 inhib | BRCT PPI green | BRCT inh red | DNA Pol III inh
CC1CCN(C(C(=O)Nc2ccc3c(c2)OCO3)c2ccccc2)CC1 (stereo not drawn) | 16% | i | 4% | -1% | 0% | -5%
O=C(O[C@@H]1Cc2c(O)cc(O)cc2OC1c1ccc(O)c(O)c1)c1cc(O)c(O)c(O)c1 (stereo partly drawn) | x | x | 6.3µM* | 3% | 0% | x
CCN(CC)CCCNC(=O)c1ccc(Cc2nc3ccccc3[nH]2)cc1 | x | x | 3% | 2% | 1% | x
C=CCn1c(SCC(=O)Nc2ccc(NC(=O)c3ccco3)c(OC)c2)nnc1-c1ccncc1 | 13µM* | i | 0% | -1% | 2% | 3%
Cc1ccccc1Cn1cc(NC(=O)c2cc3nc(-c4ccco4)cc(C(F)(F)F)n3n2)cn1 | 3.2µM* | i | u | 5% | 1% | 3%
CC(=O)Nc1ccc(C(=O)CSc2nnc3scc(-c4ccccc4)n23)cc1 | -12% | i | 10% | 2% | -2% | -17%
O=C(O)CCN1Cc2ccccc2C1=O | 13% | i | 20µM* | 1% | 1% | 2%
CO[C@@H]1COC(=O)[C@H]2CCCN2C(=O)[C@@H](C)COC(=O)[C@H](COCc2ccccc2)NC(=O)C/C=C\[C@H]1C | x | x | 3%[11.4 µM] | 0%[15.4 µM] | 0%[15.4 µM] | x
CS(=O)(=O)Nc1cccc(-c2nc(-n3ccnc3)c3ccccc3n2)c1 | 4% | i | 0% | -3% | -2% | -4%
N#Cc1ccc(CN2CCC3(CC2)CCN(C(=O)c2cc(C(F)(F)F)cc(C(F)(F)F)c2)CC3)cc1 | 8% | i | -7% | -1% | 0% | 0%
COC(=O)c1cc(CSc2nnc(-c3ccccc3)c(-c3ccccc3)n2)oc1C | 16µM* | i | 9% | 2% | 0% | -3%
COc1ccccc1NC(=O)N1CCN(c2cccc(C(F)(F)F)c2)CC1 | 2% | i | 40µM* | -2% | -1% | -7%
C/C(=N/NC1=NCCN1)c1cn(C2=NCCN2)nc1C | 5%[11.4 µM] | i | 23%[11.4 µM] | -1%[15.4 µM] | -1%[15.4 µM] | -6%[11.4 µM]
Cc1[nH]nc2c1C(c1ccccc1)C1=C(CC(C)(C)CC1=O)N2 (stereo not drawn) | 8% | i | 9% | -1% | 0% | 3%
OCCNCCCOc1cccc(Cl)c1Cl | u | i | -23%[25.6 µM] | 0% | -3% | -1%
COc1ccc(C[C@H](O)CN2CCOCC2)cc1 | 0%[11.4 µM] | i | 5%[11.4 µM] | 0%[15.4 µM] | 0%[15.4 µM] | -15%[11.4 µM]
CCN(CC)c1nc2ccccc2nc1C(C#N)C(=O)NCCCOC (stereo not drawn) | 7.9µM* | i | -18% | 0% | -1% | -9%
COc1ccc2nc3cc(Cl)ccc3c(Nc3ccc(O)c(CN4CCN(C)CC4)c3)c2c1 | 0.25µM* | i | 9%[11.4 µM] | -2%[15.4 µM] | 1%[15.4 µM] | 5µM*
CO[C@H]1COC(=O)C/C=C\[C@@H](C)COC(=O)[C@@H](C)NC(=O)C/C=C\[C@@H]1C | x | x | -1%[11.4 µM] | 2%[15.4 µM] | 2%[15.4 µM] | x
C1=C(c2ccccc2)CCN(c2ncnc3nc[nH]c23)C1 | -5% | i | 25µM* | -1% | -1% | -5%
C=CC1=C(C)C2=Cc3c(C=C)c(C)c4[n]3[Sn+2][n]3c(c(C)c(CCC(=O)O)c3=CC3=NC(=C4)C(C)=C3CCC(=O)O)=CC1=N2 | u | 79µM* | u | -10% | u | 40µM*
CC[C@@H]1OC(=O)[C@H](C)[C@H](O[C@@H]2C[C@](C)(OC)[C@H](O)[C@H](C)O2)[C@H](C)[C@H](O[C@@H]2O[C@@H](C)C[C@@H](N(C)C)[C@@H]2O)[C@](C)(O)C[C@H](C)C(=NOCOCCOC)[C@H](C)[C@H](O)[C@]1(C)O | -1%[25.6 µM] | i | 6%[25.6 µM] | -2%[34.4 µM] | -1%[34.4 µM] | -3%[25.6 µM]
CC1O[C@@H](O[C@@H]2C(O)C[C@H](O[C@@H]3C(O)C[C@@H](OC4CC[C@@]5(C)C6CC(O)[C@@]7(C)C(C8=CC(=O)OC8)CC[C@@]7(O)C6CC[C@@H]5C4)OC3C)OC2C)CC(O)[C@H]1O (stereo partly drawn) | x | x | 1% | 0%[3.08 µM] | 0% | x
Nc1ccc(N=Nc2ccc(-c3ccc(O)cc3)cc2)c2ccc(S(=O)(=O)O)cc12 | 2.5µM* | i | -28%[11.4 µM] | 1%[15.4 µM] | -2%[15.4 µM] | -9%[11.4 µM]
CCOc1cccc(C2c3c(oc4cc(C)c(C)cc4c3=O)C(=O)N2CCCN(C)C)c1 (stereo not drawn) | 13µM* | i | 11% | -1% | 0% | -5%
CCN(CC)S(=O)(=O)c1cccc(-c2nnc(C(=O)c3ccc(C(F)(F)F)cc3)o2)c1 | 16µM* | i | -8% | -1% | -1% | -3%
O=C1c2ccccc2C(=O)c2c(Nc3cc4c5c(ccc6c7ccc8c9c(cc(Nc%10cccc%11c%10C(=O)c%10ccccc%10C%11=O)c(c3c56)c97)-c3ccccc3C8=O)C(=O)c3ccccc3-4)cccc21 | 3.2µM* | i | -9%[11.4 µM] | 0%[15.4 µM] | -3%[15.4 µM] | -9%[11.4 µM]

High-throughput results deposited in PubChem BioAssay by National Center for Advancing Translational Sciences (NCATS).
